# Measured values taken from PubChem BioAssay AID652257 (The Scripps Research Institute Molecular Screening Center, 2013).
# About 4,800 (1.3%) of roughly 370,000 compounds were called active.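 Rule for the calls: active = inhibition above about 21% made by adding two undisclosed values (limit read from the data); inactive = the rest.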 The full list was thinned out, with actives kept by preference.
# Molecular target: Protein arginine N-methyltransferase 1 (Homo sapiens) (UniProt Q99873)
# Assay: PRMT1 methyltransferase inhibitors, primary screen, biochemical, fluorescence polarization (AID 652257)
# Details: recombinant PRMT1, activity-based probe fluorescence polarization; at 2.79 µM; hits give high values
# Sequence of Protein arginine N-methyltransferase 1 (Homo sapiens) (Q99873 whole entry, looked up): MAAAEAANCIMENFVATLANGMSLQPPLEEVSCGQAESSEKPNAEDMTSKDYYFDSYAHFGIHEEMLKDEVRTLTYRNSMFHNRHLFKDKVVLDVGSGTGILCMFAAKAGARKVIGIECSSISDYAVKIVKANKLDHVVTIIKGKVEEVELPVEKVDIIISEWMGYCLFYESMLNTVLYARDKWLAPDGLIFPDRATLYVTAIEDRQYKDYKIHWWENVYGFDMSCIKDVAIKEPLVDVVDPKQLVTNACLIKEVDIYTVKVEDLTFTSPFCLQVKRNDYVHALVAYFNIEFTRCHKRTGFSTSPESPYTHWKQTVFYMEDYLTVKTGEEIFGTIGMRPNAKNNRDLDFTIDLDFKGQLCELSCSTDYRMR
row,Compound,inhibition
1,COc1ccc(C(=O)NC(=O)CSc2nnc(-c3ccco3)n2-c2ccccc2)cc1,4.1% (inactive)
2,CC(=O)Nc1cc(-c2ccccc2F)cn2c(-c3cccc(C(F)(F)F)c3)cnc12,2.67% (inactive)
3,Cc1ccc(S(=O)(=O)N2CCN(C)CC2)cc1C(=O)NC1CCCCC1,3.5% (inactive)
4,O=C(CSc1nnc(-c2cccc(Cl)c2)n1Cc1ccco1)Nc1ccc(OCc2ccccc2)cc1,-2.9% (inactive)
5,COc1ccc(-c2nn(C)c(=O)c3ccccc23)cc1NC(=O)COc1ccccc1,3.05% (inactive)
6,CN(C(N)=NC(=O)/C=C/c1ccccc1)C(C#Cc1ccccc1)Cc1ccccc1 (centres undefined),-2.71% (inactive)
7,CN(CCO)c1cccc2c1S(=O)(=O)N(Cc1cn(Cc3ccc(C(F)(F)F)cc3)nn1)Cc1ccccc1O2,4.68% (inactive)
8,CCCCOCCCNC(=O)C[C@H]1C[C@@]2(C(=O)OC)C(=C[C@H](C(C)(C)C)O[C@@H]2C)N(CCc2ccc(OC)c(OC)c2)C1=O,-3.25% (inactive)
9,CCC(=O)Nc1ccc2c(c1)C(=O)N(C)[C@H]1CC[C@H](CC(=O)NCCOC)O[C@@H]1CO2,5.57% (inactive)
10,COc1cccc(NC(=O)COC(=O)/C=C/c2ccco2)c1,34.6% (active)
11,C=CCn1c(=NC(=O)c2cccs2)sc2cc(NC(C)=O)ccc21,4.42% (inactive)
12,COC(=O)[C@]12C[C@H](CC(=O)NCc3ccccc3)C(=O)N(CCc3ccc(OC)c(OC)c3)C1=C[C@H](C(C)(C)C)O[C@@H]2C,-1.11% (inactive)
13,Cc1nc2sc(C(c3ccco3)N3CCC4(CC3)OCCO4)c(O)n2n1 (centres undefined),8.34% (inactive)
14,Oc1ccc2ccc3cccc[n+]3c2c1,187% (active)
15,O=C(CSc1n[nH]c(-c2cccnc2)n1)Nc1ccnc2ccccc12,-1.69% (inactive)
16,NC(=O)c1ncn([C@@H]2O[C@H](CNCc3cnc(N4CCOCC4)s3)[C@@H](O)[C@H]2O)n1,-0.65% (inactive)
17,O=C1C(Cl)=C(Oc2ccccc2)C(=O)c2ccccc21,88.5% (active)
18,Brc1ccccc1C1Nc2cccc3cccc(c23)N1,39.4% (active)
19,CCOC(=O)c1ccccc1NC(=O)CSc1nc2c(sc(=S)n2CC)c(=O)[nH]1,19% (inactive)
20,CCOc1ccc(-n2cnnn2)cc1S(=O)(=O)N1CCC(C)CC1C (centres undefined),-4.54% (inactive)
21,COc1ccc(CSc2nnc(-c3cccc(C)c3)n2C)cc1,8.96% (inactive)
22,Cc1nc2ccc(S(=O)(=O)NCC(=O)O)cc2s1,36.9% (active)
23,COc1ccccc1OCCC(=O)OCC(=O)NCc1ccccc1,0.43% (inactive)
24,COc1ccc(NC(=O)CSc2nnc(Cc3ccccc3)c(=O)n2N)cc1,31.4% (active)
